# From PubChem BioAssay (EPA / NIEHS)
# The source made the active and inactive calls. The calls were made as follows: active = hit-call score of the fitted dose curve at least 0.9, where 1 is the maximum; inactive = score below 0.9.
# Assays:
# [1] = read-out: Tissue Factor, F3 (gene 2152); experiment: BSK_CASM3C_TissueFactor: BioMAP Diversity Plus: CASM3C Assay for Tissue Factor Biomarker Activity (AID 2283052); details: primary human coronary artery smooth muscle cells; actives raise or lower the signal;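 also: cell surface tissue factor protein level read by ELISA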
# [2] = read-out: Interferon-gamma inducible Protein 10 (IP10), CXCL10 (gene 3627); experiment: BSK_hDFCGF_IP10: BioMAP Diversity Plus: hDFCGF Assay for Interferon-gamma inducible Protein 10 (IP10) Biomarker Activity (AID 2283053); details: primary human foreskin fibroblasts; actives raise or lower the signal
# Procedure, shortened: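 Cells: human dermal foreskin fibroblasts. Exposure: 24 h post-dosing. Detection: IP-10 ELISA, with values expressed against DMSO controls and fitted in both directions.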
# [3] = read-out: Urokinase-type plasminogen activator receptor (uPAR), PLAUR (gene 5329); experiment: BSK_CASM3C_uPAR: BioMAP Diversity Plus: CASM3C Assay for Urokinase-type plasminogen activator receptor (uPAR) Biomarker Activity (AID 2283054); details: primary human coronary artery smooth muscle cells; actives raise or lower the signal;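 also: cell-surface uPAR protein level quantified by ELISA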
# [4] = read-out: Vascular cell adhesion molecule 1 (VCAM1), VCAM1 (gene 7412); experiment: BSK_CASM3C_VCAM1: BioMAP Diversity Plus: CASM3C Assay for Vascular cell adhesion molecule 1 (VCAM1) Biomarker Activity (AID 2283055); details: primary human coronary artery smooth muscle cells; actives raise or lower the signal;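 also: VCAM-1 protein level quantified by ELISA on the cells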
# [5] = read-out: Collagen III, COL3A1 (gene 1281); experiment: BSK_hDFCGF_CollagenIII: BioMAP Diversity Plus: hDFCGF Assay for Collagen III Biomarker Activity (AID 2283056); details: primary human foreskin fibroblasts; actives raise or lower the signal
# Procedure, shortened: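 ELISA read-out of collagen III from human skin fibroblast cultures sampled 24 h post-dosing. Values were derived by bidirectional fitting relative to the DMSO vehicle control.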
# [6] = read-out: Epidermal growth factor receptor (EGFR), EGFR (gene 1956); experiment: BSK_hDFCGF_EGFR: BioMAP Diversity Plus: hDFCGF Assay for Epidermal growth factor receptor (EGFR) Biomarker Activity (AID 2283057); details: primary human foreskin fibroblasts; actives raise or lower the signal
# Procedure, shortened: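 Dosing human primary skin fibroblasts, then measuring surface EGFR by ELISA at 24 h, gives the endpoint; gains and losses relative to DMSO were fitted in both directions.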
# [7] = read-out: Interleukin-8 (IL8), CXCL8 (gene 3576); experiment: BSK_hDFCGF_IL8: BioMAP Diversity Plus: hDFCGF Assay for Interleukin-8 (IL8) Biomarker Activity (AID 2283058); details: primary human foreskin fibroblasts; actives raise or lower the signal
# Procedure, shortened: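 Cells used are human skin primary fibroblasts. Chemical is added, cultures run 24 h, then IL-8 is quantified by ELISA, and gain or loss versus DMSO control is fitted in both directions.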
# [8] = BSK_hDFCGF_Proliferation: Cell Proliferation Assessment in the BioMAP Diversity Plus: hDFCGF Assay (AID 2283059); details: primary human foreskin fibroblasts;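 also: curves fitted for both rise and fall of signal versus DMSO baseline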
# Procedure, shortened: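 Sub-confluent human foreskin fibroblast cultures receive test chemical […]. Relative cell number is quantified by sulforhodamine B staining (0.1%, after 10% TCA fixation) at 560 nm, with bidirectional fitting referenced to DMSO.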
# [9] = read-out: Macrophage colony-stimulating factor (MCSF), CSF1 (gene 1435); experiment: BSK_hDFCGF_MCSF: BioMAP Diversity Plus: hDFCGF Assay for Macrophage colony-stimulating factor (MCSF) Biomarker Activity (AID 2283060); details: primary human foreskin fibroblasts; actives raise or lower the signal
# Procedure, shortened: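 Primary human foreskin fibroblasts dosed with chemical; 24 h later, M-CSF quantified by ELISA; curves fitted in both directions vs DMSO negative control.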
# [10] = BSK_hDFCGF_SRB: Viability Assessment in the BioMAP Diversity Plus: hDFCGF Assay (AID 2283061); details: primary human foreskin fibroblasts;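 also: cells exposed to compound for 24 h before the read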
# Procedure, shortened: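 Readout is SRB absorbance at 560 nm, reflecting total protein in parallel cultures of human foreskin fibroblasts harvested 24 h after chemical dosing. Activity was fitted bidirectionally relative to DMSO.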
Compound,outcome [1],outcome [2],outcome [3],outcome [4],outcome [5],outcome [6],outcome [7],outcome [8],outcome [9],outcome [10],AC50 [1],AC50 [2],AC50 [3],AC50 [4],AC50 [5],AC50 [8],AC50 [9],AC50 [10],AC50 [6],AC50 [7]
N#Cc1cccnc1,inactive,inactive,inactive,inactive,inactive,inactive,inactive,inactive,inactive,inactive,–,–,–,–,–,–,–,–,–,–
O=C1C=CC(=O)c2ccccc21,–,–,–,–,–,inactive,inactive,–,–,–,6.75 µM (active),1.55 µM (active),4.99 µM (active),3.84 µM (active),1.27 µM (active),0.905 µM (active),1.17 µM (active),1.63 µM (active),–,–
Cc1c([N+](=O)[O-])c(C)c([N+](=O)[O-])c(C(C)(C)C)c1[N+](=O)[O-],inactive,inactive,inactive,inactive,inactive,inactive,inactive,–,inactive,inactive,–,–,–,–,–,31.4 µM (active),–,–,–,–
CCCCN(CCCC)C(=S)[S-].CCCCN(CCCC)C(=S)[S-].[Ni+2],inactive,inactive,inactive,inactive,inactive,inactive,inactive,inactive,inactive,inactive,–,–,–,–,–,–,–,–,–,–
Cc1cc(Cl)ccc1N,inactive,inactive,inactive,inactive,inactive,inactive,inactive,–,inactive,inactive,–,–,–,–,–,5.13 µM (active),–,–,–,–
OCCN(CCO)CCO,inactive,inactive,inactive,inactive,inactive,inactive,inactive,inactive,inactive,inactive,–,–,–,–,–,–,–,–,–,–
O=[N+]([O-])c1cccc2ccccc12,inactive,inactive,–,inactive,inactive,inactive,inactive,inactive,inactive,inactive,–,–,20 µM (active),–,–,–,–,–,–,–
O=[N+]([O-])c1ccc(Nc2ccccc2)cc1,inactive,inactive,inactive,inactive,inactive,inactive,inactive,inactive,inactive,inactive,–,–,–,–,–,–,–,–,–,–
CC(C)(COCC1CO1)COCC1CO1 (stereo not given),inactive,inactive,inactive,inactive,inactive,inactive,inactive,–,inactive,inactive,–,–,–,–,–,20 µM (active),–,–,–,–
Cc1ccc(OP(=O)(Oc2ccc(C)cc2C)Oc2ccc(C)cc2C)c(C)c1,inactive,inactive,inactive,inactive,inactive,–,inactive,–,–,–,–,–,–,–,–,4.72 µM (active),5.48 µM (active),4.22 µM (active),3.88 µM (active),–
Clc1cccc(Cl)c1,inactive,inactive,inactive,inactive,inactive,inactive,inactive,inactive,inactive,inactive,–,–,–,–,–,–,–,–,–,–
CC(C)=CC1C(C(=O)OCc2cccc(Oc3ccccc3)c2)C1(C)C (stereo not given),–,inactive,inactive,inactive,–,inactive,inactive,–,–,–,9.79 µM (active),–,–,–,7.5 µM (active),20 µM (active),7.43 µM (active),12.4 µM (active),–,–
O=S(=O)(C(Cl)(Cl)Cl)C(Cl)(Cl)Cl,–,–,–,–,–,–,–,–,–,–,1.85 µM (active),2.92 µM (active),3.04 µM (active),1.41 µM (active),2.27 µM (active),0.0831 µM (active),2.3 µM (active),1.52 µM (active),1.55 µM (active),3.56 µM (active)
O=c1oc2ccccc2c(O)c1C(CC(O)c1ccc(-c2ccc(Br)cc2)cc1)c1ccccc1 (stereo not given),–,–,–,–,–,–,inactive,–,–,–,16.2 µM (active),5.38 µM (active),21.8 µM (active),5.57 µM (active),0.632 µM (active),5.25 µM (active),5.57 µM (active),5.28 µM (active),4.73 µM (active),–
CCCCCCCCCCCCN(C)C,inactive,inactive,inactive,inactive,inactive,inactive,inactive,inactive,inactive,inactive,–,–,–,–,–,–,–,–,–,–
Nc1c(Oc2ccccc2)cc(O)c2c1C(=O)c1ccccc1C2=O,inactive,–,inactive,inactive,inactive,inactive,inactive,inactive,–,inactive,–,17 µM (active),–,–,–,–,10 µM (active),–,–,–
C#CCOC(=O)/C=C(C)/C=C/CC(C)CCCC(C)C (stereo not given),–,inactive,inactive,inactive,–,inactive,inactive,inactive,–,inactive,4.03 µM (active),–,–,–,12.6 µM (active),–,10 µM (active),–,–,–
